# Laboratory results: US20200172896, “EVOLUTION OF BIOACTIVE SEQUENCE-DEFINED SYNTHETIC POLYMERS USING DNA-TEMPLATED POLYMERIZATION” (President and Fellows of Harvard College, published 2020)
# Target: PCSK9 (Homo sapiens, UniProt Q8NBP7;Q8NBP7 Q8NBP7:31-152,Q8NBP7:153-692)
# Assay: SPR; vs PCSK9-A5; salmon sperm DNA
# Conditions: tags: ACROBiosystems PC9-H5223; label: 5' dual biotin-iSp18; ssDNA; as PCSK9-A5 except codon 13 CAC unmodified [codon 13 CAC (nt 55-57) unmodified; other codons as PCSK9-A5 (including phenol at codon 9 TTT nt 43-45, cyclopentyl at codon 14 CTT nt 58-60)]
# Sequence of PCSK9 (Q8NBP7 31-152, chain 1 of 2): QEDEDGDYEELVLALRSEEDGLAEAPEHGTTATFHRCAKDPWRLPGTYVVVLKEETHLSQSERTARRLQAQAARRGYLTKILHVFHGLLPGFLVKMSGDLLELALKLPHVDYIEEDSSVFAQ
# Sequence of PCSK9 (Q8NBP7 153-692, chain 2 of 2): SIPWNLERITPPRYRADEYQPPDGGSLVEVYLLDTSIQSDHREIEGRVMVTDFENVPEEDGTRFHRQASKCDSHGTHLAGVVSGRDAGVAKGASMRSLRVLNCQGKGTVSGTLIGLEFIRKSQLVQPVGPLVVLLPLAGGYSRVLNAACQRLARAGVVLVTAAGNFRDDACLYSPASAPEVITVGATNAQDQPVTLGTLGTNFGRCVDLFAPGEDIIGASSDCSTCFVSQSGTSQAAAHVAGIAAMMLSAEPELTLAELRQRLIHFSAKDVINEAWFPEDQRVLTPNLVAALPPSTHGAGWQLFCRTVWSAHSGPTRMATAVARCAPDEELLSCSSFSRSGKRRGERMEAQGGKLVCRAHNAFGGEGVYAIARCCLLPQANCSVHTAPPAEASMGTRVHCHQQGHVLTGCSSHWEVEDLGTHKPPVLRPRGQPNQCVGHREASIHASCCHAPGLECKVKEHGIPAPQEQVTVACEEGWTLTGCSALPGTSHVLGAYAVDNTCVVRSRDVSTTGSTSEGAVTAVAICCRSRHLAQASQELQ
sequence,measurement,value
CGAATCAGATTGGACCAGCCACGTTACTGATTCTTCTACCGTTTTTGCCCCCGGCACCTTCTGGAGTCCAGATGTAGGTAG,binding signal,~2 fold reduction in affinity
